The results in this text go back to PubChem BioAssay (Tox21).

Values joined by “and” are separate entries in the source; they are usually repeats but may differ in a detail not shown here. Equal values may be shown once. Results filed as inconclusive are left out. The source holds several records for some structures; these can differ, active in one and inactive in another. Active and inactive are the calls of the source. Unless noted, the call rests on the fitted dose curve; in most records, active means well fitted curve in the direction sought with a large enough effect in the repeat runs; inconclusive means weak or mixed curves; inactive means no such curve, though single readings can be large; an effect the other way counts as inactive or inconclusive.

Assay [1] in a line: qHTS assay to identify small molecule antagonists of the estrogen related receptor (ERR) signaling pathway from Tox21 library - cell viability counter screen (AID 1224834). Further: on the % scale 0 is the no-effect control and ±100 the full control effect; nearly all actives have a fitted effect of over 30% in size. In outline: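 Seeded ERR cells were rested 6 h at 37 C/5% CO2 before compounds, positive and negative controls or DMSO were added. Incubation continued for 17.5 h, and viability was then quantified by CellTiter-Fluor fluorescence.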
For orientation: qHTS replaces the single test concentration by a dilution series.

For assay [2], the target named is Luciferin 4-monooxygenase (Photinus pyralis) (UniProt P08659). In words: qHTS assay to identify small molecule inhibitors of firefly luciferase (AID 1224835). Further: on the % scale 0 is the no-effect control and ±100 the full control effect; nearly all actives have a fitted effect of over 25% in size. The essentials: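 Quantitative HTS format; KM concentrations of both substrates. Purified P. pyralis FLuc activity quantified from luminescence images.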
Assay [3] in a line: qHTS assay to identify small molecule agonists of the constitutive androstane receptor (CAR) signaling pathway - cell viability counter screen (AID 1224836). Further: on the % scale 0 is the no-effect control and ±100 the full control effect; nearly all actives have a fitted effect of over 45% in size. The essentials: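 Multiplexed viability check: HepG2-CYP2B6-hCAR cells, 15-point compound dosing, 0.75 uM PK11195 final, 23 h at 37 C, CellTiter-Fluor fluorescence.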
Assay [4] in a line: qHTS assay to identify small molecule antagonists of the constitutive androstane receptor (CAR) signaling pathway - cell viability counter screen (AID 1224837). Further: on the % scale 0 is the no-effect control and ±100 the full control effect; nearly all actives have a fitted effect of over 45% in size. The essentials: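 To flag cytotoxic false antagonists, HepG2 hCAR/CYP2B6-2.2kb cells were treated 23 hr with 15-concentration compound series and 50 nM CITCO at 37 C/5% CO2; CellTiter-Fluor fluorescence was the measured end point.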

Assay [5] addresses Nuclear receptor subfamily 1 group I member 3 (Homo sapiens) (UniProt Q14994). As to the kind of experiment: qHTS assay to identify small molecule antagonists of the constitutive androstane receptor (CAR) signaling pathway (AID 1224838).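 Further: HepG2 cells stably expressing hCAR with CYP2B6 luciferase reporter stimulated by CITCO; nearly all actives have a fitted effect of over 40% in size.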 Further: potency means the concentration at half of the fitted maximal effect. The essentials:
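Human hepatoma HepG2 cells expressing hCAR and a CYP2B6 promoter (2.2 kb) luciferase construct; compound titration (15 points) with 50 nM CITCO final, 24 h at 37 C/5% CO2; luminescence via ONE-Glo after 30 min at room temperature.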

The nature of assay [6]: qHTS assay to identify small molecule antagonists of the estrogen related receptor signaling pathway with the pleiotropic PPARgamma coactivator (PGC) from Tox21 10K library - cell viability counter screen (AID 1224840; active means well fitted cell-killing curve with a large enough effect in the repeat runs, not every such curve was filed as active; further: on the % scale 0 is the no-effect control and ±100 the full control effect; nearly all actives have a fitted effect of over 40% in size). The essentials: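 Seeded PGC/ERR cells (2,000/well, 6 h, 37 C/5% CO2) get compound by pin tool; 17.5 h incubation at 37 C; CellTiter-Fluor added, 30 min, fluorescence measured.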

The nature of assay [7]: qHTS assay to identify small molecule agonists of the hypoxia (HIF-1) signaling pathway - cell viability counter screen (AID 1224844; calls by dose curve; further: nearly all actives have a fitted effect of over 50% in size; further: potency means the concentration at half of the fitted maximal effect). The essentials:
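HRE-bla ME-180; 0.5% dFBS; cpd 17 h, 37C, 5% CO2; CellTiter-Glo lum., 30 min RT, post-FRET read, same wells.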

Assay [8] is described as follows: qHTS assay to identify small molecule agonists of H2AX (AID 1224845; active means well fitted activation curve with a large enough effect in the signal ratio in the repeat runs, not every such curve was filed as active; the % refers to the signal ratio; further: on the % scale 0 is the no-effect control and ±100 the full control effect). In outline:
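Wild-type CHO-K1 cells plated overnight, then exposed 3 hr at 37C to compounds at 15 concentrations (0.76% DMSO). Lysed, then HTRF anti-pH2AX(S139)-cryptate/anti-H2AX-d2 detection after 24 hr at room temperature; emissions 665 and 620 nm.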

Assay [9] can be described thus: qHTS assay to identify small molecule agonists of the hypoxia (HIF-1) signaling pathway (AID 1224846; active means well fitted activation curve with a large enough effect in the signal ratio in the repeat runs, not every such curve was filed as active; the % refers to the signal ratio; further: on the % scale 0 is the no-effect control and ±100 the full control effect). The essentials: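 Reporter induction in HRE-bla ME-180 cells is taken as agonism: cells sit 5 hrs after plating, receive compounds or DMSO only, incubate 17 hrs at 37C under 5% CO2, and are loaded with CCF4-AM for beta-lactamase FRET measurement.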
Assay [10] in a line: qHTS assay to identify small molecule agonists of H2AX - cell viability counter screen (AID 1224847; calls by dose curve; further: nearly all actives have a fitted effect of over 30% in size; further: potency means the concentration at half of the fitted maximal effect). The essentials:
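After overnight plating of 1000 CHO-K1 cells per well, a 15-concentration compound series was applied for 3 hr at 37C. Luminescence from CellTiter-Glo, read following 30 min at room temperature, reflected cell viability.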

The nature of assay [11]: qHTS RealTime-Glo MT Cell Viability Assay in HepG2 cells - 24 hour (AID 1224867). Further: on the % scale 0 is the no-effect control and ±100 the full control effect; nearly all actives have a fitted effect of over 50% in size. The essentials: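 Real-time, nonlytic viability: 600 HepG2 cells/well mixed with NanoLuc enzyme plus prosubstrate; 5 h settle, compound (DMSO) added by pintool; luminescence monitored over 40 h at 37 C.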
Assay [12] can be described thus: qHTS RealTime-Glo MT Cell Viability Assay in HEK293 cells - 32 hour (AID 1224868). Further: nearly all actives have a fitted effect of over 50% in size. Further: potency means the concentration at half of the fitted maximal effect. The essentials: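 Cells + reagent dispensed (600 cells/well, HEK293) → 5 h at 37 C/5% CO2 → 23 nL compound in DMSO pinned → 40 h at 37 C → luminescence read at 0, 8, 16, 24, 32, 40 h.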
Assay [13] is described as follows: A CellTox Green Cytotoxicity Assay to monitor cytotoxicity in HEK293 cells - 0 hour (AID 1224869). Further: on the % scale 0 is the no-effect control and ±100 the full control effect; nearly all actives have a fitted effect of over 50% in size. The essentials:
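Tox21 screen in HEK293: membrane-impermeant cyanine dye fluoresces on binding dead-cell DNA; compound pinned 5 h post-seeding, plates held at 37 C, signal read repeatedly through 40 h.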

Assay [14] can be described thus: qHTS RealTime-Glo MT Cell Viability Assay in HepG2 cells - 40 hour (AID 1224870). The essentials: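 HepG2 cells mixed with RealTime-Glo MT reagents (NanoLuc plus cell-permeant prosubstrate) were seeded at 600 cells/well, incubated 5 h at 37 C/5% CO2, then pinned with compounds in DMSO; nonlytic luminescence tracked viability during 40 h treatment.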
In assay [15] the target is Nuclear receptor subfamily 1 group I member 3 (Homo sapiens) (UniProt Q14994). As to the kind of experiment: qHTS assay to identify small molecule agonists of the constitutive androstane receptor (CAR) signaling pathway (AID 1224839).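 Further: HepG2 cells stably carrying human CAR and a CYP2B6 luciferase reporter; on the % scale 0 is the no-effect control and ±100 the full control effect; nearly all actives have a fitted effect of over 15% in size.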 In outline: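 Using human hepatoma HepG2 cells engineered with hCAR and a CYP2B6-2.2kb reporter, 15-concentration compound series were incubated 24 h alongside PK11195 at 0.75 uM final, with luminescence quantified afterwards.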

In assay [16] the target is Thyrotropin receptor (Homo sapiens) (UniProt P16473). In words: qHTS assay to identify small molecule agonists of the thyroid stimulating hormone receptor (TSHR) signaling pathway (AID 1224843; calls by dose curve; further: on the % scale 0 is the no-effect control and ±100 the full control effect; nearly all actives have a fitted effect of over 45% in size). In outline:
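Compounds are titrated over 15 concentrations, in triplicate, onto TSHR-HEK293 cells seeded at 800/well. Plates sit 30 min at room temperature before cAMP-d2 and anti-cAMP cryptate are added; signal is read after a further hour.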

Assay [17] in a line: qHTS assay to identify small molecule antagonists of the estrogen related receptor signaling pathway with the pleiotropic PPARgamma coactivator (PGC) from Tox21 10K library (AID 1224841; call rule not given here; further: potency means the concentration at half of the fitted maximal effect). In outline:
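Test chemicals dissolved in DMSO were applied to pre-incubated (6 h) PGC/ERR cells at 2,000 cells/well for an 18 h, 37 C treatment; reporter luminescence was then read using One-Glo.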

A short description of assay [18]: qHTS assay to identify small molecule agonists of the estrogen related receptor signaling pathway with the pleiotropic PPARgamma coactivator (PGC) from Tox21 10K library (AID 1224842). Further: on the % scale 0 is the no-effect control and ±100 the full control effect; nearly all actives have a fitted effect of over 15% in size. The essentials: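 PGC/ERR reporter cells (NTP line) were seeded 2,000 per well, rested 6 h at 37 C/5% CO2, then pin-dosed with compounds in DMSO for 18 h at 37 C; luciferase read by One-Glo luminescence after 30 min at room temperature.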

Assay [19] is described as follows: qHTS assay to identify small molecule antagonists of the estrogen related receptor (ERR) signaling pathway from Tox21 library (AID 1224848). The essentials:
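First, 2,000 ERR cells per well were plated and held 6 h at 37 C/5% CO2. Next, compounds in DMSO were pinned in and left 18 h at 37 C. Finally, ONE-Glo was added and luminescence read after 30 min at room temperature.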

The nature of assay [20]: qHTS assay to identify small molecule agonists of the estrogen related receptor (ERR) signaling pathway from Tox21 library (AID 1224849; calls by dose curve; further: on the % scale 0 is the no-effect control and ±100 the full control effect; nearly all actives have a fitted effect of over 15% in size). The following applies: ERR reporter cell line, ONE-Glo luciferase, 18 h; at 92.4 µM (top of the series). In outline:
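Tox21 compounds tested for ERR agonism in an NTP reporter cell line: 18 h treatment at 37 C, then ONE-Glo luminescence.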

Sequence of Nuclear receptor subfamily 1 group I member 3 (Homo sapiens) (Q14994 whole entry, looked up): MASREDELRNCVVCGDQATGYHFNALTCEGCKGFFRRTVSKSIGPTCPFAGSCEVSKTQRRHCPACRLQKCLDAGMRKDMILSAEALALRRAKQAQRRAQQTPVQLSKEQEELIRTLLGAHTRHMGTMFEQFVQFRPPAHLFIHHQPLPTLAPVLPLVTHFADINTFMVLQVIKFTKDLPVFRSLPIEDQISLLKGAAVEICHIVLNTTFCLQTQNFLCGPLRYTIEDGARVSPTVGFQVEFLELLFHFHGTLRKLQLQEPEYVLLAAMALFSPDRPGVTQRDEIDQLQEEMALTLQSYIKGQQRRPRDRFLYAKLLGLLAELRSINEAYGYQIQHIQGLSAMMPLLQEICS
Sequence of Thyrotropin receptor (Homo sapiens) (P16473 whole entry, looked up): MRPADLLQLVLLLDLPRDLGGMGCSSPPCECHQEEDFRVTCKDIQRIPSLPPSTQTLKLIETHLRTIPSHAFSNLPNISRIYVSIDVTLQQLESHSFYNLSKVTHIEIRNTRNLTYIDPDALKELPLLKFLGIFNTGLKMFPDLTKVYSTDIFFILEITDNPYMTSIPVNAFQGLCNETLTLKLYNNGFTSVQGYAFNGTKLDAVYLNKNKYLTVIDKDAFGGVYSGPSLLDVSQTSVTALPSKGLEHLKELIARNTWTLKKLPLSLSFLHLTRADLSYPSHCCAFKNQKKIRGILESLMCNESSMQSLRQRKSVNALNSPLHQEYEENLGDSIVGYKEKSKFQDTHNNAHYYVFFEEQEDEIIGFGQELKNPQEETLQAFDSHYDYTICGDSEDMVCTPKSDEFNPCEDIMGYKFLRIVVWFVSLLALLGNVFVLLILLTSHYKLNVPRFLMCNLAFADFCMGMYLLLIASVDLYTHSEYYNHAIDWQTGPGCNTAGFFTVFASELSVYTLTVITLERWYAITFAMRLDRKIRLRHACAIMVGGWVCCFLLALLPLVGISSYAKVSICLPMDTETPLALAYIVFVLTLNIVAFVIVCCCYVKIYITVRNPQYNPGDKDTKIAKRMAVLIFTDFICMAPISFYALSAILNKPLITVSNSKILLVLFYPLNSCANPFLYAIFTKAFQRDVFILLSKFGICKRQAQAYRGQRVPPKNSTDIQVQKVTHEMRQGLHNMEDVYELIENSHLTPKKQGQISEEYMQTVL
Sequence of Luciferin 4-monooxygenase (Photinus pyralis) (P08659 whole entry, looked up): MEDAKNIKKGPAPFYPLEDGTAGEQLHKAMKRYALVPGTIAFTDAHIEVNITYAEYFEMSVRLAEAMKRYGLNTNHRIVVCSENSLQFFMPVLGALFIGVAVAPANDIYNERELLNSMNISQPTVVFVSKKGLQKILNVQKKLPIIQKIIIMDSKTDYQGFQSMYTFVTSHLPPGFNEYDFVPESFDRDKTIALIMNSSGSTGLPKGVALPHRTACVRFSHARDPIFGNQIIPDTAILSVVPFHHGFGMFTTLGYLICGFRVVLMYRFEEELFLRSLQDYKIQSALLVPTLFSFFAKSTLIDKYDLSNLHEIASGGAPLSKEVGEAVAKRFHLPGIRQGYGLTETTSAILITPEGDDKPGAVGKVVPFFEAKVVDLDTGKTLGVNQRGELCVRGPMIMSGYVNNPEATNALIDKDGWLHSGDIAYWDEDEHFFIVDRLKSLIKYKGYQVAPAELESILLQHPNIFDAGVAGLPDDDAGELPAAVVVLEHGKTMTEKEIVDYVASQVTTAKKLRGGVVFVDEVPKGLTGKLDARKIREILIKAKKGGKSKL

As for `C=CN1CCCC1=O`, the Potency entry in assay [1], in assay [2], in assay [3], in assay [4], in assay [5] and in assay [6] was “inactive” throughout. Besides, the Potency result in assay [7], in [8], in assay [10], in [11], in assay [12] and in assay [13] was “inactive” in each case. Also, the Potency entry in assay [14] was “inactive”. In addition, the outcome in [9] was inactive.
As for `CC1(C)C(C=C(Cl)Cl)C1C(=O)OCc1cccc(Oc2ccccc2)c1` (stereo not drawn), the Potency result in [1], in assay [2], in assay [3], in assay [4], in assay [5] and in assay [6] was “inactive” each time. Also, the Potency result in assay [7], in [8], in assay [10], in assay [11], in assay [12] and in assay [13] was “inactive” each time. Further, the Potency result in assay [14] is “inactive”. For the same compound, the call in [9] was inactive.
As for `CC(C)(C)c1cccc(C(C)(C)C)c1O`, the Potency result in assay [1], in assay [2], in assay [4], in [5], in assay [15] and in assay [6] was “inactive” each time. The Potency entry in assay [16], in assay [8], in assay [10], in [11], in [13] and in [14] was “inactive” in each case. The Potency in [7] was 53.7 µM (active) and inactive; in [12], 24 µM (active) and inactive. In assay [9], the call was inactive.
`COC(=O)C(C)Oc1ccc(Oc2ncc(C(F)(F)F)cc2Cl)cc1` (stereo not drawn): the Potency result in assay [1], in assay [2], in [3], in [5], in assay [6] and in assay [18] was “inactive” in each case. For the same compound, the Potency entry in assay [16], in assay [7], in assay [8], in assay [10], in assay [11] and in assay [12] was “inactive” each time. The Potency entry in assay [13] and in assay [14] was “inactive” throughout. Besides, the figures for the Potency in [17] and in [19] were 78 µM (active) and 39.1 µM (active), respectively. Further, the result in [9] was inactive. The activity change, positive = activation in [20] is -47.3% (inactive) and -26.9% (inactive).
As to `O=S1(=O)CCCO1`, the Potency entry in assay [1], in assay [2], in assay [4], in assay [5], in assay [6] and in assay [16] was “inactive” each time. The Potency entry in assay [7], in assay [8], in assay [10], in [11], in assay [12] and in assay [13] was “inactive” each time. The Potency result in [14] was “inactive”. In addition, in assay [9], the compound was called inactive.
`Cc1ccc(S(=O)(=O)O)cc1C`: the Potency entry in assay [1], in assay [2], in assay [3], in [5], in assay [6] and in assay [16] was “inactive” each time. For the same compound, the Potency result in [7], in assay [8], in assay [10], in assay [11], in [12] and in assay [13] was “inactive” in each case. The Potency result in assay [14] is “inactive”. Moreover, the call in assay [9] was inactive.
For `CCCCCCC(C)O` (stereo not drawn), the Potency result in assay [1], in assay [2], in [3], in assay [4], in assay [6] and in assay [7] was “inactive” throughout. The Potency result in [8], in assay [10], in [11], in assay [12], in [13] and in assay [14] was “inactive” in each case. In assay [9], the outcome was inactive.
For the compound `Cc1ccc(C(C)(C)C)c(O)c1`, the Potency entry in assay [1], in [2], in assay [3], in [6], in assay [17] and in assay [18] was “inactive” in each case. The Potency result in assay [7], in assay [8], in assay [11], in [12], in assay [13] and in assay [14] was “inactive” throughout. Also, the Potency in assay [5] is 59.1 µM (active); in assay [10], 97.5 µM (active) and 89.8 µM (active). Further, the compound was classed as inactive in assay [9]. Besides, the activity change, positive = activation in assay [20] is -17.4% (inactive) and -15.2% (inactive).
